Vif-A3F inh – qHTS for Inhibitors of Vif-A3F Interactions: qHTS; HeLa A3F-eYFP + Vif (tagged APOBEC3F with the HIV-1 protein that degrades it), YFP fluorescence increase; Potency, µM (series often up to 46.1 µM), for inactives: top-dose activity, negative = active; 390,000 tested, 0.2% active; AID 602313, 2012; also: % of control where 0% means no effect; nearly all actives have a fitted effect of over 65% in size
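HeLa cells stably expressing A3F-eYFP plus Vif, plated and incubated overnight at 37 deg C, then exposed to compounds overnight at 37 deg C. Blocked degradation read as raised yellow fluorescence (Ex 488/Em 500-530).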
TrxR1 substrate – qHTS Assay for Substrates of Mammalian Selenoprotein Thioredoxin Reductase 1 (TrxR1): qHTS. Potency, µM (doses to about 114 µM), for inactives: at the highest dose activity change, negative = substrate turnover. AID 588456, 2011. 390,000 tested, 0.01% active. Thioredoxin reductase 1, cytoplasmic (Rattus norvegicus), O89049. purified TrxR1 substrate turnover, NADPH consumption readout; also: % is scaled to controls: 0 for no effect and ±100 for the full control effect; nearly all actives have a fitted effect of over 50% in size
Target sequence (O89049 whole entry, looked up): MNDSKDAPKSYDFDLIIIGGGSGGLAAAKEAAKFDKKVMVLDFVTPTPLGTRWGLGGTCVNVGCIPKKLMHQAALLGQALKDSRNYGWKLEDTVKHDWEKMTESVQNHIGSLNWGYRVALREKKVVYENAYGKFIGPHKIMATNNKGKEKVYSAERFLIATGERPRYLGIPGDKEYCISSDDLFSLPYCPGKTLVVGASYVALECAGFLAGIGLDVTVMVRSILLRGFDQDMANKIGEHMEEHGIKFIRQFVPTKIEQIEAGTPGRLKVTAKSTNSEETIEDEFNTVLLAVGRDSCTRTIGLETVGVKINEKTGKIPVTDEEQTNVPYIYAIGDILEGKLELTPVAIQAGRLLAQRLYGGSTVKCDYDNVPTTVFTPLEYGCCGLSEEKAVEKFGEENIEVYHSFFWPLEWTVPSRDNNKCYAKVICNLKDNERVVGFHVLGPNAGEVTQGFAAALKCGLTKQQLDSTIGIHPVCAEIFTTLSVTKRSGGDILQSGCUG
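Rat TrxR1, dispensed at 90 nM, was prereduced with 400 uM NADPH (final) for 5 min at ~22 deg C, then incubated with compound 15 min before 400 uM selenite. A first-read NADPH fluorescence drop versus no-compound background flagged substrates.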
rTrxR1 inhibitor – qHTS Assay for Inhibitors of Mammalian Selenoprotein Thioredoxin Reductase 1 (TrxR1): qHTS. AID 588453, 2011. 390,000 tested, 1% active. recombinant rTrxR1, NADPH fluorescence consumption, selenite substrate. Thioredoxin reductase 1, cytoplasmic (Rattus norvegicus), O89049. Potency, µM (titrated, usually from 114 µM), for the others: at the highest dose activity change, negative = inhibition, usual class: inhibitors; also: % is scaled to controls: 0 for no effect and ±100 for the full control effect; nearly all actives have a fitted effect of over 65% in size
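Rat TrxR1 (90 nM in the dispensed reagent) was pre-reduced with 400 uM NADPH for 5 min at room temperature, then incubated with compound for 15 min. After 400 uM selenite was added, NADPH fluorescence (Ex 340/Em 450 nm) was followed for 8 min.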
VDR inh – Inhibitors of the vitamin D receptor (VDR): qHTS. AID 504847, 2011. VDR-SRC2-3 peptide fluorescence polarization, 2 h. 400,000 tested, 0.93% active. Potency, µM, for inactives: max response, negative = inhibition, most hits filed as inhibitors. Vitamin D3 receptor (Homo sapiens), P11473; also: % is scaled to controls: 0 for no effect and ±100 for the full control effect
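Inhibition of the VDR/SRC2-3 peptide interaction is quantified by fluorescence polarization. Compounds (23 nl, pintool) incubate with the reagents for 2 hours at ambient room temperature.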
Vif-APOBEC3G blk – qHTS for Inhibitors of Vif-A3G Interactions: qHTS. 410,000 tested, 0.076% active. HeLa A3G-eYFP + Vif (tagged APOBEC3G with the HIV-1 protein that degrades it), YFP fluorescence, overnight. Potency, µM (top dose mostly 46.1 µM), without a hit: at the top dose activity, negative = active, usual class: inhibitors. AID 602310, 2012. DNA dC->dU-editing enzyme APOBEC-3G (Homo sapiens), Q9HC16; also: % is scaled to controls: 0 for no effect and ±100 for the full control effect; nearly all actives have a fitted effect of over 60% in size
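HeLa cells stably expressing Vif and C-terminally eYFP-tagged A3G, seeded overnight at 37 deg C, then exposed to compound by pintool overnight at 37 deg C. Rise in yellow fluorescence (Ex 488/Em 500-530, Acumen) marks blocked Vif-driven A3G degradation.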
An asterisk follows results filed as active; ? = inconclusive; / = not tested or not shown; ! = not active in a repeat; [ ] = dose if it differs, or a comment. Hits are enriched below; roughly 1.8% of the tested compounds scored in any of these assays. Calls follow the shape of the dose curve; as a rule, active = well fitted curve in the direction sought with a large enough effect; inconclusive = small, poorly fitted or top-dose-only effect, or another doubt; inactive = no such curve, though single readings can be large; an effect the other way counts as inactive or inconclusive. Potency is read from the fitted curve at half-maximal effect.

SMILES	Vif-A3F inh	TrxR1 substrate	rTrxR1 inhibitor	VDR inh	Vif-APOBEC3G blk
CC(C)CN(CC(C)C)c1ccc(C=C2C(=O)NC(=S)NC2=O)cc1[N+](=O)[O-]	-13%	-7%	2.5µM*	35µM*	-9%
CN1C[C@H](C(=O)N[C@]2(C)O[C@@]3(O)[C@@H]4CCCN4C(=O)[C@H](Cc4ccccc4)N3C2=O)C=C2c3cccc4[nH]cc(c34)C[C@H]21	/	/	/	14µM*	/
O=c1c2ccccc2nc(-c2ccccc2)n1-c1ccccc1	10%	0%	29%	-16%	3%
CN(C)c1ccc(/C=C/C=C2/C(=O)NC(=O)N(c3ccccc3)C2=O)cc1	7.9µM*	-9%	15%[57.1 µM]	36%	?
CCC(C)(C)O	/	/	/	3%	/
N#CC(C#N)=C(C#N)c1ccc(Nc2ccccc2)cc1	-30%	-1%	7.1µM*	50µM*	-3%
c1nc[n]([Sn]([CH]2CCCCC2)([CH]2CCCCC2)[CH]2CCCCC2)n1	/	/	/	50µM*	/
COCCCn1c(=O)/c(=C\c2ccccc2OC(F)F)s/c1=C(/C#N)C(=O)NCCOC	25µM*	3%	-26%	-6%	-8%
O=C1NC(=O)N(c2cccc(F)c2)C(=O)/C1=C/c1ccc(N2CCOCC2)cc1	-1%	-5%	?	-27%	-1%
CC(C)CCNC(=O)CNC(=O)[C@@H](C)NC(=O)[C@@H](N)Cc1ccc(O)cc1	/	/	/	-1%	/
CC(C)NC(=O)N1CCC2(CC1)CCN(C(=O)Oc1ccccc1)CC2	/	/	/	-6%	/
O=C1c2ccccc2C(=O)N1SC1CCCCC1	-2%	-25%[57.1 µM]	7%[57.1 µM]	20µM*	1%
Cc1ccc(OCC(=O)N2CCN(CCc3ccncc3)CC2)cc1C	0%	2%	79µM*	8%	-5%
COc1cc(/C=C2\C(=O)NC(=O)N(c3ccccc3)C2=O)cc(OC)c1O	-17%	-15%	25µM*	3%	1%
NC1CCCCC1N (configuration not stated)	/	/	/	-1%	/
CCCc1cc(=O)oc2c3c(cc(OCC(=O)N4CCC[C@H]4C(=O)O)c12)OC(C)(C)CC3	5%	583%	?	-12%	1%
CCCCC/C=C\C/C=C\C/C=C\C/C=C\CCCC(=O)NCCCC(=O)O	/	/	/	28µM*	/
Cc1ccc2c(c1)[C@@H]1CN(C)CC[C@H]1N2	/	/	/	4%	/
C[C@H]1C/C=C/[C@H]2[C@H](O)[C@H](C)[C@@](C)(O)[C@H]3[C@H](Cc4ccccc4)NC(=O)[C@]32[C@H](O)/C=C/[C@](C)(O)C1	5%	1%	5%	-3%	-5%
CCN(CC)c1ccc(C=C2C(=O)NC(=S)NC2=O)cc1	?	-5%	4.5µM*	?	?
Cc1ccc(/C=C2/C(=O)NC(=O)N(CCc3ccc(F)cc3)C2=O)s1	8.9µM*	2%	-34%	?	2%
CC(C)C[C@H]1C(=O)N2CCC[C@@H]2[C@]2(O)O[C@](NC(=O)[C@H]3C=C4c5cccc6[nH]c(Br)c(c56)C[C@H]4N(C)C3)(C(C)C)C(=O)N12	/	/	/	-13%	/
COc1ccc2c(c1)c(C(=O)O)c(C)n2CC(C)C	5%	12%	14%	11%	0%
O=[N+]([O-])c1ccc(Cl)c([N+](=O)[O-])c1	5%	1%	2.8µM*	-12%	-7%
CCON=O	/	/	/	0%	/
SMILES	Vif-A3F inh	TrxR1 substrate	rTrxR1 inhibitor	VDR inh	Vif-APOBEC3G blk
O=c1c2ccccc2[se]n1-c1ccccc1	?	?	28µM*!	7.1µM*	-4%
CO[C@H]1[C@@H](O)CC(OC2[C@@H](O)CC(OC3[C@@H](O)C[C@H](OC4CC[C@@]5(C)C(CCC6C5CC(O)[C@]5(C)[C@H](C7=CC(=O)OC7)CCC65O)C4)O[C@@H]3C)O[C@@H]2C)O[C@@H]1C (some centres not stated)	/	/	/	-2%	/
C[C@@H]1C[C@@H]2[C@H]([C@H]3C=C(COC(=O)c4ccccc4)[C@@H](O)[C@]4(O)[C@@H](O)C(OC(=O)c5ccccc5)=C[C@@]14C3=O)C2(C)C	/	/	/	-5%	/
CCn1nc(-c2ccccc2)nc2c(=O)n(C)c(=O)nc1-2	2%	?	-29%[57.1 µM]	6%	-7%
O=C(CN1CCCC1)c1ccccc1	/	1%	-25%	/	0%
CC(=O)O[C@H]1C[C@H](O[C@H]2[C@@H](O)CC(O[C@H]3[C@@H](O)C[C@H](O[C@H]4CC[C@@]5(C)[C@H](CC[C@@H]6[C@@H]5CC[C@]5(C)[C@@H](C7=CC(=O)OC7)CC[C@]65O)C4)O[C@@H]3C)O[C@@H]2C)O[C@H](C)[C@H]1O[C@@H]1O[C@H](CO)[C@@H](O)[C@H](O)[C@H]1O (some centres not stated)	/	/	/	1%	/
Nc1ccc2ccccc2c1	-11%	55%	-15%	12%	-7%
CN1C(=O)/C(=C\c2ccc(N3CCCCC3)o2)C(=O)NC1=S	?	17%[57.1 µM]	-12%[57.1 µM]	-1%	?
CCCCC/C=C\C/C=C\C/C=C\C/C=C\CCCC(=O)NCCO	/	/	/	71µM*!	/
CCCCC/C=C\C/C=C\C/C=C\C/C=C\CCCC(=O)NCCc1ccc(O)c(O)c1	/	/	/	40µM*!	/
CCCOc1ccc(C(=O)Nc2ccc(-c3cc4ccccc4oc3=O)c(C)c2)cc1	0%	150%	65%	-15%	-1%
CCCCC/C=C\C/C=C\C/C=C\C/C=C\CCCC(=O)NCC(=O)O	/	12%[57.1 µM]	?	40µM*!	/
COC1=CC(=O)O[C@H](/C=C/c2ccc3c(c2)OCO3)C1	/	/	/	5%	/
[Hg+][c]1ccccc1	/	-1%	?	13µM*	-14%

High-throughput results deposited in PubChem by National Center for Advancing Translational Sciences (NCATS).
